# Calls of active or inactive are those of the source. How the source made its calls: active means hit-call score of the fitted dose curve at least 0.9, where 1 is the maximum; inactive means score below 0.9.
# Tests used:
# [1] = read-out: Interleukin-1 alpha (IL1a), IL1A (gene 3552); test: BSK_KF3CT_IL1a: BioMAP Diversity Plus: KF3CT Assay for Interleukin-1 alpha (IL1a) Biomarker Activity (AID 2283070); details: primary human keratinocytes with fibroblasts; actives raise or lower the signal
# Outline: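 Primary human keratinocyte plus foreskin fibroblast co-culture, dosed and measured at 24 h in 96-well plates. IL-1a level quantified by ELISA; bidirectional fit relative to DMSO.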
# [2] = read-out: TIMP metallopeptidase inhibitor 2 (TIMP2), TIMP2 (gene 7077); test: BSK_KF3CT_TIMP2: BioMAP Diversity Plus: KF3CT Assay for TIMP metallopeptidase inhibitor 2 (TIMP2) Biomarker Activity (AID 2283071); details: primary human keratinocytes with fibroblasts; actives raise or lower the signal
# Outline: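 Human primary keratinocyte/foreskin fibroblast co-culture dosed with chemical and sampled at 24 h. TIMP-2 levels quantified by ELISA; bidirectional fitting against DMSO negative control as baseline.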
# [3] = read-out: Transforming growth factor beta 1 (TGFb1), TGFB1 (gene 7040); test: BSK_KF3CT_TGFb1: BioMAP Diversity Plus: KF3CT Assay for Transforming growth factor beta 1 (TGFb1) Biomarker Activity (AID 2283072); details: primary human keratinocytes with fibroblasts; actives raise or lower the signal
# Outline: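 Human keratinocyte plus foreskin fibroblast primary co-culture, dosed with chemical for 24 h. TGF-b1 quantified by ELISA. Activity fitted bidirectionally against DMSO negative control as baseline.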
# [4] = read-out: C-C motif chemokine 2 (Homo sapiens) (UniProt P13500); test: BSK_KF3CT_MCP1: BioMAP Diversity Plus: KF3CT Assay for Monocyte Chemoattractant Protein 1 (MCP1/CCL2) Biomarker Activity (AID 2283073); details: primary human keratinocytes with fibroblasts; actives raise or lower the signal
# Outline: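 Biomarker MCP-1 is measured by ELISA in primary human keratinocytes co-cultured with foreskin fibroblasts, 24 h after chemical treatment; DMSO serves as the negative control and activity baseline.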
# [5] = read-out: Matrix Metallopeptidase 9 (MMP9), MMP9 (gene 4318); test: BSK_KF3CT_MMP9: BioMAP Diversity Plus: KF3CT Assay for Matrix Metallopeptidase 9 (MMP9) Biomarker Activity (AID 2283074); details: primary human keratinocytes with fibroblasts; actives raise or lower the signal;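 on AC50: MMP9 protein level quantified by ELISA in the co-culture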
# Outline: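 Human keratinocyte and foreskin fibroblast co-culture exposed to chemicals for 24 h; MMP9 biomarker measured by ELISA, bidirectional fitting relative to DMSO; cytotoxicity tracked by SRB total protein staining in parallel cultures.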
# [6] = read-out: urokinase plasminogen activator (uPA), PLAU (gene 5328); test: BSK_KF3CT_uPA: BioMAP Diversity Plus: KF3CT Assay for urokinase plasminogen activator (uPA) Biomarker Activity (AID 2283075); details: primary human keratinocytes with fibroblasts; actives raise or lower the signal
# Outline: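 Primary human keratinocyte/foreskin fibroblast co-culture exposed to chemical; uPA measured by ELISA at 24 h. Bidirectional fit versus DMSO, with parallel SRB total-protein staining for cytotoxicity.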
# CD40, CD40 (gene 958) [7] = test: BSK_LPS_CD40: BioMAP Diversity Plus: LPS Assay for CD40 Biomarker Activity (AID 2283076); details: primary human HUVEC with PBMC; actives raise or lower the signal
# Outline: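 Using a multiplexed primary human co-culture (umbilical vein endothelium plus PBMC), CD40 was read by ELISA 24 h after dosing, with cytotoxicity tracked by sulforhodamine B staining of parallel cultures and activity fitted bidirectionally versus DMSO.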
# [8] = read-out: E-selectin (Homo sapiens) (UniProt P16581); test: BSK_LPS_Eselectin: BioMAP Diversity Plus: LPS Assay for Eselectin Biomarker Activity (AID 2283077); details: primary human HUVEC with PBMC; actives raise or lower the signal
# Outline: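 Dose chemical onto LPS-driven HUVEC/PBMC co-culture; after 24 h, run ELISA for E-selectin; fit up- and down-going responses relative to DMSO control.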
# [9] = read-out: Interleukin-8 (IL8), CXCL8 (gene 3576); test: BSK_LPS_IL8: BioMAP Diversity Plus: LPS Assay for Interleukin-8 (IL8) Biomarker Activity (AID 2283078); details: primary human HUVEC with PBMC; actives raise or lower the signal
# Outline: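 In this LPS system, chemical-treated human umbilical vein endothelium/PBMC co-cultures were harvested at 24 h for IL-8 ELISA.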
# [10] = BSK_LPS_SRB: Viability Assessment in the BioMAP Diversity Plus: LPS Assay (AID 2283079); details: primary human HUVEC with PBMC;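 further: total protein by sulforhodamine B absorbance as a cytotoxicity measure; measured one day after compound addition; fitted in both directions against DMSO so loss or gain of signal counts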
# Outline: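 Cytotoxicity endpoint in human endothelial–PBMC co-culture: 24 h exposure, then SRB (0.1%) staining, 560 nm read.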
# [11] = read-out: Interleukin-1 alpha (IL1a), IL1A (gene 3552); test: BSK_LPS_IL1a: BioMAP Diversity Plus: LPS Assay for Interleukin-1 alpha (IL1a) Biomarker Activity (AID 2283080); details: primary human HUVEC with PBMC; actives raise or lower the signal
# Outline: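 Primary human HUVEC and PBMC co-culture stimulated with LPS is dosed and harvested at 24 h. Both increases and decreases in ELISA-measured IL-1a are scored relative to DMSO.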
# [12] = read-out: Monocyte Chemoattractant Protein-1 (MCP1), CCL2 (gene 6347); test: BSK_LPS_MCP1: BioMAP Diversity Plus: LPS Assay for Monocyte Chemoattractant Protein-1 (MCP1) Biomarker Activity (AID 2283081); details: primary human HUVEC with PBMC; actives raise or lower the signal;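 on AC50: secreted MCP-1 protein quantified by ELISA in culture supernatant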
# Outline: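 Values derive from bidirectional fitting against DMSO of ELISA-measured MCP-1 in a human primary endothelial and mononuclear cell co-culture, 24 h after chemical addition under LPS activation.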
# [13] = BSK_LPS_PGE2: BioMAP Diversity Plus: LPS Assay for Prostaglandin E2 (PGE2) Biomarker Activity (AID 2283082); details: primary human HUVEC with PBMC; actives raise or lower the signal;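 on AC50: secreted prostaglandin E2 measured by ELISA in LPS-stimulated co-culture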
# Outline: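 HUVEC plus PBMC co-culture stimulated with LPS; secreted PGE2 quantified by ELISA 24 h after chemical dosing. Activity fitted bidirectionally against DMSO as negative control and baseline; parallel SRB total-protein staining served as cytotoxicity check.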
# [14] = read-out: Macrophage colony-stimulating factor (MCSF), CSF1 (gene 1435); test: BSK_LPS_MCSF: BioMAP Diversity Plus: LPS Assay for Macrophage colony-stimulating factor (MCSF) Biomarker Activity (AID 2283083); details: primary human HUVEC with PBMC; actives raise or lower the signal
# Outline: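 Bidirectional fit versus DMSO of ELISA-measured M-CSF in co-cultured human umbilical vein endothelial cells and PBMC, sampled 24 h after dosing.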
# [15] = read-out: Tissue Factor, F3 (gene 2152); test: BSK_LPS_TissueFactor: BioMAP Diversity Plus: LPS Assay for Tissue Factor Biomarker Activity (AID 2283084); details: primary human HUVEC with PBMC; actives raise or lower the signal
# Outline: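 Read-out: CD142 ELISA, 24 h. System: LPS-driven human endothelial/PBMC co-culture. Analysis: up- or down-signal fitted against DMSO.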
# [16] = read-out: Tumor necrosis factor (Homo sapiens) (UniProt P01375); test: BSK_LPS_TNFa: BioMAP Diversity Plus: LPS Assay for Tumour Necrosis Factor alpha (TNFa) Biomarker Activity (AID 2283085); details: primary human HUVEC with PBMC; actives raise or lower the signal;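 on AC50: TNFa protein level quantified by ELISA in the co-culture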
# Outline: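 Human umbilical vein endothelial cells co-cultured with PBMC were exposed to test chemical and TNFa measured by ELISA 24 h after dosing. Bidirectional curve fitting was done relative to DMSO as negative control and baseline.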
# [17] = read-out: Vascular cell adhesion molecule 1 (VCAM1), VCAM1 (gene 7412); test: BSK_LPS_VCAM1: BioMAP Diversity Plus: LPS Assay for Vascular cell adhesion molecule 1 (VCAM1) Biomarker Activity (AID 2283086); details: primary human HUVEC with PBMC; actives raise or lower the signal
# Outline: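 Human umbilical vein endothelial cells co-cultured with peripheral blood mononuclear cells under LPS stimulation were exposed to test chemical for 24 h. VCAM-1 levels were then measured by ELISA, with bidirectional curve fitting relative to DMSO as negative control and baseline.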
# CD38, CD38 (gene 952) = test: BSK_SAg_CD38: BioMAP Diversity Plus: SAg Assay for CD38 Biomarker Activity (AID 2283087); details: primary human HUVEC with PBMC; actives raise or lower the signal
# Outline: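 Fluorescence ELISA of cell-surface CD38 served as the read-out, with either increase or decrease fitted against DMSO controls. Cells were a human umbilical vein endothelium plus PBMC co-culture under SEB/TSST-1 stimulation, measured 24 h after dosing.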
# CD40, CD40 (gene 958) [18] = test: BSK_SAg_CD40: BioMAP Diversity Plus: SAg Assay for CD40 Biomarker Activity (AID 2283088); details: primary human HUVEC with PBMC; actives raise or lower the signal
# Outline: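 Endpoint derived by fitting increases or decreases versus DMSO controls. CD40 is detected by fluorescence ELISA in a human vascular co-culture of endothelium and PBMC at 24 h.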
# CD69, CD69 (gene 969) = test: BSK_SAg_CD69: BioMAP Diversity Plus: SAg Assay for CD69 Biomarker Activity (AID 2283089); details: primary human HUVEC with PBMC; actives raise or lower the signal;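 on AC50: cell surface CD69 protein quantified by ELISA with fluorescence detection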
# Outline: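 Endothelial/PBMC co-culture; chemical added; 24 h incubation; CD69 ELISA with fluorescence detection; bidirectional fit vs DMSO.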
# Sequence of Tumor necrosis factor (Homo sapiens) (P01375 whole entry, looked up): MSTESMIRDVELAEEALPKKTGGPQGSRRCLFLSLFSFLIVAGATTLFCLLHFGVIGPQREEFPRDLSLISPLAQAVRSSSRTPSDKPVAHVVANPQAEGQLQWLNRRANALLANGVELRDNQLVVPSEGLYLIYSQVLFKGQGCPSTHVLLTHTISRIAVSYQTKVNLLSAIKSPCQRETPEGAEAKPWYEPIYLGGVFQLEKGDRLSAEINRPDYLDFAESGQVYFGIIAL
# Sequence of E-selectin (Homo sapiens) (P16581 whole entry, looked up): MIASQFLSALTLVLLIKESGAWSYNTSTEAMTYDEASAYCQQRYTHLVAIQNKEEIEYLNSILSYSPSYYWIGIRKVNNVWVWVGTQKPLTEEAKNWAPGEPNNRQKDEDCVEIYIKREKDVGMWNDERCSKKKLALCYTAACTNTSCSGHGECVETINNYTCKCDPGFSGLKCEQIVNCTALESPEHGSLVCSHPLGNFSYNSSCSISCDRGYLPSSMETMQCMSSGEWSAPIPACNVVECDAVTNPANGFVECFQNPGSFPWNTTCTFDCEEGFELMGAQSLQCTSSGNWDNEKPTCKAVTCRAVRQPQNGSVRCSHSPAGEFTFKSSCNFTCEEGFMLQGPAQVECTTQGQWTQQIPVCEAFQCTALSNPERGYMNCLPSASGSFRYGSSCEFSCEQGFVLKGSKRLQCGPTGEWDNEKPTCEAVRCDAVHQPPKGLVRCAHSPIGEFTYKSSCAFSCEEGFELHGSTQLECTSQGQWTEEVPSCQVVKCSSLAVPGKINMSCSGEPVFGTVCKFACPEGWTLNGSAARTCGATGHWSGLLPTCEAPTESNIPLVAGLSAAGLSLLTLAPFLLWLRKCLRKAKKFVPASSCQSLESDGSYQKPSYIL
smiles,measurement,setting,value
CC(C)Oc1cc(-n2nc(C(C)(C)C)oc2=O)c(Cl)cc1Cl,AC50,[1],13.9 µM (active)
same,outcome,[2],inactive
same,outcome,[3],inactive
same,outcome,[4],inactive
same,AC50,[5],28.8 µM (active)
same,outcome,[6],inactive
same,AC50,"CD40, CD40 (gene 958) [7]",14.8 µM (active)
same,AC50,[8],31.3 µM (active)
same,AC50,[9],31.5 µM (active)
same,AC50,[10],29.3 µM (active)
same,AC50,[11],32.7 µM (active)
same,AC50,[12],30.2 µM (active)
same,outcome,[13],inactive
same,AC50,[14],32.7 µM (active)
same,outcome,[15],inactive
same,AC50,[16],35.7 µM (active)
same,AC50,[17],31.7 µM (active)
same,AC50,"CD38, CD38 (gene 952)",28.7 µM (active)
same,AC50,"CD40, CD40 (gene 958) [18]",29.3 µM (active)
same,AC50,"CD69, CD69 (gene 969)",30.7 µM (active)
CCOP(=S)(OCC)SCn1c(=O)oc2cc(Cl)ccc21,outcome,[1],inactive
same,outcome,[2],inactive
same,outcome,[3],inactive
same,outcome,[4],inactive
same,outcome,[5],inactive
same,outcome,[6],inactive
same,AC50,"CD40, CD40 (gene 958) [7]",16.6 µM (active)
same,AC50,[8],9.68 µM (active)
same,AC50,[9],16.9 µM (active)
same,AC50,[10],31.6 µM (active)
same,outcome,[11],inactive
same,AC50,[12],25.8 µM (active)
same,AC50,[13],13.5 µM (active)
same,AC50,[14],11.1 µM (active)
same,outcome,[15],inactive
same,AC50,[16],12 µM (active)
same,AC50,[17],13.9 µM (active)
same,AC50,"CD38, CD38 (gene 952)",30.4 µM (active)
same,outcome,"CD40, CD40 (gene 958) [18]",inactive
same,outcome,"CD69, CD69 (gene 969)",inactive
CCCCC(CC)COC(=O)c1ccccc1C(=O)OCC(CC)CCCC (centres undefined),outcome,[1],inactive
same,outcome,[2],inactive
same,outcome,[3],inactive
same,outcome,[4],inactive
same,outcome,[5],inactive
same,outcome,[6],inactive
same,outcome,"CD40, CD40 (gene 958) [7]",inactive
same,outcome,[8],inactive
same,AC50,[9],3.22 µM (active)
same,AC50,[10],4.97 µM (active)
same,outcome,[11],inactive
same,outcome,[12],inactive
same,outcome,[13],inactive
same,AC50,[14],4.51 µM (active)
same,outcome,[15],inactive
same,AC50,[16],12.3 µM (active)
same,outcome,[17],inactive
same,AC50,"CD38, CD38 (gene 952)",7.36 µM (active)
same,outcome,"CD40, CD40 (gene 958) [18]",inactive
same,AC50,"CD69, CD69 (gene 969)",5.92 µM (active)
CCCC1COC(Cn2cncn2)(c2ccc(Cl)cc2Cl)O1 (centres undefined),outcome,[1],inactive
same,outcome,[2],inactive
same,outcome,[3],inactive
same,outcome,[4],inactive
same,outcome,[5],inactive
same,outcome,[6],inactive
same,AC50,"CD40, CD40 (gene 958) [7]",20 µM (active)
same,outcome,[8],inactive
same,outcome,[9],inactive
same,outcome,[10],inactive
same,outcome,[11],inactive
same,outcome,[12],inactive
same,AC50,[13],6.44 µM (active)
same,outcome,[15],inactive
same,outcome,[16],inactive
same,outcome,[17],inactive
same,outcome,"CD38, CD38 (gene 952)",inactive
same,outcome,"CD40, CD40 (gene 958) [18]",inactive
same,outcome,"CD69, CD69 (gene 969)",inactive
COP(=S)(OC)Oc1nc(Cl)c(Cl)cc1Cl,outcome,[1],inactive
same,outcome,[2],inactive
same,outcome,[3],inactive
same,outcome,[4],inactive
same,outcome,[5],inactive
same,outcome,[6],inactive
same,outcome,"CD40, CD40 (gene 958) [7]",inactive
same,AC50,[8],32.5 µM (active)
same,outcome,[9],inactive
same,outcome,[10],inactive
same,AC50,[11],27 µM (active)
same,AC50,[12],30.4 µM (active)
same,AC50,[13],26.7 µM (active)
same,outcome,[14],inactive
same,AC50,[15],25.3 µM (active)
same,AC50,[16],27.8 µM (active)
same,AC50,[17],26.4 µM (active)
same,outcome,"CD38, CD38 (gene 952)",inactive
same,outcome,"CD40, CD40 (gene 958) [18]",inactive
same,outcome,"CD69, CD69 (gene 969)",inactive

# From PubChem BioAssay (EPA / NIEHS)
